# Screening results: PubChem BioAssay, National Center for Advancing Translational Sciences (NCATS)
# TGFb SMAD3 inh: qHTS for Inhibitors of TGF-b; 410,000 tested, 1.2% active; HepG2 CAGA-GFP TGF-b/SMAD3 reporter, GFP fluorescence, 18 h; TGF-beta stimulated, 500 pg/mL final; Potency, µM (doses to about 46.1 µM), inactives show top-dose activity, negative = inhibition, most hits filed as inhibitors; AID 588855, 2011; note: potency is the fitted concentration of half-maximal effect; % is set by controls: 0 for no effect and ±100 for the full control effect; nearly all actives have a fitted effect of over 65% in size
#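 HEPG2 CAGA-GFP cells (1000/well, DMEM with 1% FBS) were pre-incubated 2 h at 37 degrees C, given compound by pin tool, then stimulated with TGF-beta at 500 pg/mL final for 18 h before per-cell GFP fluorescence imaging.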
# ATXN2 expr inh: Primary qHTS for Inhibitors of ATXN expression; 360,000 tested, 0.72% active; HEK-293 ATXN2-luciferase reporter, luminescence, 24 h; Potency, µM (titrated, usually from 57 µM), without a hit: top-dose activity change, negative = inhibition, most hits filed as inhibitors; note: potency is the fitted concentration of half-maximal effect; % is set by controls: 0 for no effect and ±100 for the full control effect; nearly all actives have a fitted effect of over 55% in size
#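 qHTS (up to 57 uM final) was run with 24 h compound exposure of reporter cells at 37 °C. Each well was multiplexed: SteadyGlo luminescence measured ATXN2-luciferase expression after a fluorogenic Gly-Phe-AFC viability readout (25 uM final).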
# S2 tox: Viability Counterscreen for Primary qHTS for Inhibitors of ATXN expression; S2 cells (HEK-293 line with an ATXN2-luciferase reporter) viability, CellTiter-Fluor protease fluorescence, 24 h; Potency, µM (series often up to 56.7 µM), usual class: cytotoxic; 400,000 tested, 0.49% active; AID 651635, 2014; note: potency is the fitted concentration of half-maximal effect; nearly all actives have a fitted effect of over 40% in size
# HepG2 tox: qHTS for Inhibitors of TGF-b: Cytotox Counterscreen | HepG2 CAGA-GFP viability, ATP luminescence, 18 h | Potency, µM (series often up to 46.1 µM), for the others: at the top dose activity change, negative = cytotoxicity, hits mostly cytotoxic | 410,000 tested, 0.76% active | AID 588856, 2011; note: potency is the fitted concentration of half-maximal effect
#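 HepG2 CAGA-GFP cells (1000/well, DMEM with 1% FBS) received compound, then TGF-beta at 500 pg/mL final, and were incubated 18 hours at 37 degrees C. Viability was read by CellTiter-Glo luminescence. Media-only wells were set as complete cell-killing and DMSO as no toxicity.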
# uPA generation: qHTS for Inhibitors of Cell Surface uPA Generation | cell surface uPA generation assay, qHTS | Potency, µM (highest dose often 38.3 µM), for the others: top-dose activity change, negative = inhibition, most hits filed as inhibitors | 330,000 tested, 0.31% active | AID 540303, 2011; active = well fitted inhibition curve with a large enough effect; inconclusive = small, poorly fitted or top-dose-only effect; inactive = no such curve, though single readings can be large or run the other way; tested in mouse RAW 264.7 cells; note: potency is the fitted concentration of half-maximal effect; % is set by controls: 0 for no effect and ±100 for the full control effect; nearly all actives have a fitted effect of over 55% in size
# Giardia killer: Small Molecules that selectively kill Giardia lamblia: qHTS. AID 540267, 2011. Giardia lamblia trophozoite viability. activity change, % at 7.66 µM, hits read low. 340,000 tested, 0.15% active; in the data active = activity change below about -80%; inconclusive = between about -30% and that limit;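 note: parasites exposed to compound for two days anaerobically before the ATP read; % is set by controls: 0 for no effect and ±100 for the full control effect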
#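 Luminescence from cellular ATP indicates surviving trophozoites (100 cells/well) following 48 hrs anaerobic compound treatment at 37 deg C; signal develops 15-30 min at room temperature.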
# The depositor's hits bear a star; i = inactive; ? = inconclusive; · = no result shown; ! = a repeat was not active; [ ] = remark or other dose. Only some compounds are listed: those with a hit (about 2.6% of all), similar ones and a draw of the others. Unless noted, calls come from the whole dose curve; as a rule, active = well fitted curve in the direction sought with a large enough effect; inconclusive = small, poorly fitted or top-dose-only effect, or another doubt; inactive = no such curve, though single readings can be large; an effect the other way counts as inactive or inconclusive.
SMILES,TGFb SMAD3 inh,ATXN2 expr inh,S2 tox,HepG2 tox,uPA generation,Giardia killer
O=c1[nH]c(=O)n([C@H]2C[C@H](O)[C@@H](CO)O2)cc1F,-3.2%,7.94µM*!,?,-4.5%,-89.0%,-12.3
Cc1ccc(NC(=S)NC2CCSc3ccccc32)cc1C (stereo not given),15.8µM*,-29.7%,i,-10.8%,4.4%,-3.0
Oc1ccc(NCc2ccccc2OCc2ccccc2Cl)cc1,·,·,·,-57.9%,·,·
Cc1ccc(C)c(SCC(=O)OC/C(O)=C(\C#N)c2nc3ccccc3[nH]2)c1,-10.1%,-18.7%[11.3 µM],?,-17.4%,2.6%,-5.2
c1ccc2c(c1)oc1c(NCCCn3ccnc3)ncnc12,-12.8%,6.4%,i,7.5%,8.8%,15.3
O=C(NCc1ccccn1)C1(C(F)(F)F)C/C(=C\Cc2ccccc2)CCCO1 (stereo not given),-43.1%,·,·,-2.3%,·,3.1
CCN(CC)CCCCNc1nc2cc(Cl)c(Cl)cc2nc1-c1ccc(-c2cccs2)s1,·,21.7µM*,·,·,·,·
Cc1c(C(=O)N2CCC(Cc3ccccc3)CC2)sc2ncnc(NCc3ccccn3)c12,·,·,i,·,·,·
COc1ccc(C(NC(=O)CN2C(=O)NC3(CCc4ccccc43)C2=O)c2ccc(OC)cc2)cc1 (stereo not given),-4.0%,0.5%,?,-20.6%,2.3%,0.8
O=C(CS(=O)c1ccc(C(F)(F)F)cc1[N+](=O)[O-])Oc1ccccc1 (stereo not given),?,?,?,3.55µM*,-14.8%,9.8
CCCCCCCCn1cnc2c(N)c(C)c(C)cc21,?,-35.0%,i,20µM*,·,12.0
CCCn1c(Nc2nc3ccccc3n2C)nc2ccccc21,-7.4%,?,?,7.08µM*,-12.4%,17.8
c1ccc(N2CCN(c3nc(NCc4ccco4)c4ccccc4n3)CC2)cc1,?,?,?,-59.9%,-11.0%,9.8
COC(=O)c1c(NC(NC(=O)C(C)C)C(Cl)(Cl)Cl)sc2c1CCC2 (stereo not given),?,-13.5%,i,0.1%,4.3%,-6.3
O=C(OC1CCCCC1=O)c1cccc(S(=O)(=O)N2CCCCC2)c1 (stereo not given),-0.6%,7.3%,i,6.2%,-6.2%,4.6
CC(=O)OC[C@H]1O[C@@H](OC(C)=O)[C@H](OC(C)=O)[C@@H]1OC(C)=O,·,6.2%,i,·,·,·
O=C(C[C@@H]1C/C=C/CC[C@H](Cc2ccc(F)cc2)C(=O)OC[C@@H](Cc2ccccc2)NC1=O)N[C@H](CO)Cc1ccccc1,?,11.2µM*,12.6µM*,-104.4%,?,-29.3
CCN(CC)CCNc1cc(C)nc2c1C(=O)C(=O)C=C2N1CCCCC1,6.31µM*,·,14.1µM*,-29.7%,?,-1.0
C[C@@H]1C[C@H]2[C@@H]3CCC4=CC(=O)C=C[C@]4(C)[C@@]3(F)[C@@H](O)C[C@]2(C)[C@@]1(O)C(=O)COC(=O)c1ccncc1,·,-2.4%,i,·,·,·
Fc1ccc(N2C(=S)SC(=Nc3ccccc3)C2=Nc2ccccc2)cc1,3.1%,18.5%,i,-10.7%,6.0%,-4.1
c1cc(-c2cc3nc(NC4CCCCC4)ccn3n2)ccc1OCCN1CCOCC1,11.2µM*,?,25.1µM*,-71.9%,·,·
O=C(CCCOc1ccc(Cl)cc1Cl)N/N=C/c1ccccc1O,?,25.1µM*,?,-34.5%,-9.2%,6.6
CC(C)C[C@@H](CN1CCC[C@@H]1CN1C(=O)C(=O)NC[C@@H]1Cc1ccccc1)N1C[C@H](Cc2ccccc2)N(CC2CCCCCC2)C(=O)C1=O,?,8.1%,?,2.3%,5.1%,7.2
O=C(Nc1ccc(Cl)c(-c2nc3ccccc3[nH]2)c1)c1ccc2c(c1)OCO2,-49.8%,6.8%,i,-13.2%,-4.5%,-4.0
O=C(C1CCN(c2ncnc3c2nc2n3CCCCC2)CC1)N1CCN(c2cccc(Cl)c2)CC1,?,·,17.8µM*,-30.2%,-0.2%,14.0
Cc1cnc(Nc2ccc(OCCN3CCCC3)cc2)nc1Nc1cccc(S(=O)(=O)NC(C)(C)C)c1,·,3.9%,·,·,·,·
COCC(=O)Nc1cc(C(=O)N2CCSCC2)cc2nc(-c3ccccc3)n(C)c12,·,·,i,·,·,·
Nc1[nH]c(=S)[nH]c(=O)c1N,-14.1%,·,·,2.8%,·,·
Cc1c(C(=O)N2CCCCC2)oc2ccc(S(=O)(=O)N3CC(C)CC(C)C3)cc12 (stereo not given),11.2µM*,?,i,-30.6%,-8.7%,6.8
